Results taken from PubChem BioAssay AID1159580 (chemical genetic matrix, 2015).
Where “and” joins values, the source holds several entries; their conditions need not be identical. Equal entries are not always repeated. Hit rate of the full screen: of about 5,500 compounds, about 2,000 (36%) were called active. About 18% were inconclusive and are not listed. No stated cut-off is given here; in the data, active means normalized growth mostly below about 0.91 (no sharp cut-off); inconclusive means no clear call, values can overlap the other calls; inactive means mostly above about 0.92. The list shows a part of the results.

Assay: chemical genetic growth profiling, strain panel (AID 1159580);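 further: tested at 20 µM; growth read once vehicle control cultures reached saturation at 30 °C; 1 = growth at the plate median or of vehicle wells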
Details: S. cerevisiae deletion strains, growth OD

Measured: normalized growth

CC1COc2c(N3CCN(C)CC3)c(F)cc3c(=O)c(C(=O)O)cn1c23 (stereo not drawn)
inactive: locus YAL013W, strain DEP1, stronger effect = lower value 0.993 | locus YAL021C, strain ccr4, stronger effect = lower value 0.99 | locus YAL026C, strain drs2, stronger effect = lower value 0.987 | locus YAL030W, strain snc1, stronger effect = lower value 0.988 | locus YAL040C, strain CLN3, stronger effect = lower value 1.03 | locus YBL061C, strain skt5, stronger effect = lower value 0.983 | locus YBR009C, strain hhf1, stronger effect = lower value 1 | locus YBR021W, strain FUR4, stronger effect = lower value 1.01 | locus YBR023C, strain chs3, stronger effect = lower value 0.98 | locus YBR171W, strain sec66, stronger effect = lower value 0.964 | locus YBR229C, strain ROT2, stronger effect = lower value 1.01 | locus YBR231C, strain swc5, stronger effect = lower value 0.991 | locus YBR279W, strain paf1, stronger effect = lower value 0.992 | locus YCL011C, strain gbp2, stronger effect = lower value 0.98 | locus YCL016C, strain dcc1, stronger effect = lower value 0.985 | locus YCL029C, strain bik1, stronger effect = lower value 1.01 | locus YCL061C, strain MRC1 (second series), stronger effect = lower value 1 | locus YCL061C, strain MRC1, stronger effect = lower value 0.982 | locus YCL069W, strain vba3, stronger effect = lower value 0.99 | locus YCR088W, strain abp1, stronger effect = lower value 0.986 | locus YDL005C, strain med2, stronger effect = lower value 0.974 | locus YDL035C, strain GPR1, stronger effect = lower value 1.03 | locus YDL040C, strain nat1, stronger effect = lower value 0.988 | locus YDL074C, strain BRE1, stronger effect = lower value 1.02 | locus YDL101C, strain DUN1, stronger effect = lower value 1.01 | locus YDL134C, strain PPH21, stronger effect = lower value 1.01 | locus YDL185W, strain tfp1, stronger effect = lower value 1.05 | locus YDL192W, strain arf1, stronger effect = lower value 1.01 | locus YDR001C, strain nth1, stronger effect = lower value 0.982 | locus YDR069C, strain doa4, stronger effect = lower value 1.01 | locus YDR101C, strain arx1, stronger effect = lower value 1 | locus YDR137W, strain rgp1, stronger effect = lower value 0.954 | locus YDR159W, strain sac3, stronger effect = lower value 1.01 | locus YDR162C, strain NBP2, stronger effect = lower value 1.01 | locus YDR195W, strain ref2 0.996 | locus YDR297W, strain sur2, stronger effect = lower value 0.985 | locus YDR318W, strain mcm21, stronger effect = lower value 1.01 | locus YDR334W, strain swr1, stronger effect = lower value 0.975 | locus YDR335W, strain msn5, stronger effect = lower value 0.997 | locus YDR363W, strain ESC2, stronger effect = lower value 1.01 | locus YDR388W, stronger effect = lower value 1.01 | locus YDR392W, strain spt3, stronger effect = lower value 0.903 | locus YDR502C, strain sam2, stronger effect = lower value 1.01 | locus YEL003W, strain gim4, stronger effect = lower value 1 | locus YEL037C, strain rad23, stronger effect = lower value 0.979 | locus YEL061C, strain CIN8 (second series), stronger effect = lower value 0.985 | locus YEL061C, strain CIN8, stronger effect = lower value 1.01 | locus YER002W, strain NOP16, stronger effect = lower value 0.981 | locus YER015W, strain faa2, stronger effect = lower value 0.99 | locus YER016W, strain bim1, stronger effect = lower value 1.01 | locus YER110C, stronger effect = lower value 1.02 | locus YER111C, strain swi4, stronger effect = lower value 0.983 | locus YER155C, strain BEM2 (second series), stronger effect = lower value 0.978 | locus YER155C, strain BEM2, stronger effect = lower value 1.01 | locus YER167W, strain BCK2, stronger effect = lower value 1.01 | locus YFR010W, strain ubp6, stronger effect = lower value 0.978 | locus YGL078C, strain dbp3, stronger effect = lower value 1.01 | locus YGL086W, strain mad1, stronger effect = lower value 1 | locus YGL167C, strain pmr1, stronger effect = lower value 0.985 | locus YGL173C, strain kem1, stronger effect = lower value 0.975 | locus YGL227W, strain vid30, stronger effect = lower value 0.991 | locus YGL240W, strain doc1, stronger effect = lower value 0.996 | locus YGL248W, strain PDE1, stronger effect = lower value 1 | locus YGL253W, strain hxk2, stronger effect = lower value 0.995 | locus YGR135W, strain pre9, stronger effect = lower value 1.01 | locus YGR229C, strain SMI1, stronger effect = lower value 1.03 | locus YGR252W, strain gcn5, stronger effect = lower value 1.01 | locus YHR013C, strain ard1, stronger effect = lower value 0.961 | locus YHR027C, strain rpn1, stronger effect = lower value 0.986 | locus YHR030C, strain SLT2, stronger effect = lower value 1.01 and 0.988 | locus YHR079C, strain IRE1 (second series), stronger effect = lower value 1.01 | locus YHR079C, strain IRE1, stronger effect = lower value 0.988 | locus YHR094C, strain hxt1, stronger effect = lower value 1.02 | locus YHR129C, strain ARP1, stronger effect = lower value 1 | locus YHR142W, strain chs7, stronger effect = lower value 0.956 | locus YHR200W, strain rpn10, stronger effect = lower value 1.01 | locus YIL066C, strain RNR3, stronger effect = lower value 1.01 | locus YIL073C, strain SPO22, stronger effect = lower value 1.1 | locus YIL125W, strain kgd1, stronger effect = lower value 1.01 | locus YIR030C, strain dcg1, stronger effect = lower value 1.01 | locus YJL092W, strain hpr5, stronger effect = lower value 0.983 | locus YJL095W, strain BCK1 (second series), stronger effect = lower value 0.993 | locus YJL095W, strain BCK1, stronger effect = lower value 1 and 0.976 | locus YJL115W, strain asf1, stronger effect = lower value 0.971 | locus YJL129C, strain trk1, stronger effect = lower value 0.987 | locus YJL134W, strain LCB3, stronger effect = lower value 1.01 | locus YJL154C, strain vps35, stronger effect = lower value 0.982 | locus YJL164C, strain tpk1, stronger effect = lower value 0.987 | locus YJL166W, strain qcr8, stronger effect = lower value 0.969 | locus YJL168C, strain set2, stronger effect = lower value 1.01 | locus YJL187C, strain SWE1 (second series), stronger effect = lower value 1 | locus YJL187C, strain SWE1, stronger effect = lower value 0.987 | locus YJR043C, strain POL32, stronger effect = lower value 1.02
